Source: PubChem BioAssay (Tox21)
Where “and” joins values, the source holds several entries; their conditions need not be identical. Equal entries are not always repeated. Results filed as inconclusive are left out. More than one record can exist for a structure, and the calls need not agree. Calls of active or inactive are those of the source. Unless noted, the call rests on the fitted dose curve; in most records, active means well fitted curve in the direction sought with a large enough effect in the repeat runs; inconclusive means weak or mixed curves; inactive means no such curve, though single readings can be large; an effect the other way counts as inactive or inconclusive.

What was measured:
[1] = qHTS assay for small molecule agonists of the p53 signaling pathway (AID 651631; calls by dose curve; further: nearly all actives have a fitted effect of over 15% in size; further: potency means the concentration at half of the fitted maximal effect)
Method in brief: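 Testing took place in human colorectal HCT-116 cells with stable p53RE-driven beta-lactamase. After 16 h of compound exposure at 37 °C, a FRET substrate was added and fluorescence recorded 2 h later.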

[2] = qHTS assay for small molecules that induce genotoxicity in human embryonic kidney cells expressing luciferase-tagged ATAD5 (AID 651632); further: nearly all actives have a fitted effect of over 15% in size
Method in brief: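 Luminescent reporter readout, HEK293T ATAD5-luc line: 16 hr drug exposure (37C, 5% CO2) followed by Amplite, 30 min RT.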

[3] = qHTS assay for small molecule agonists of the p53 signaling pathway - cell viability (AID 651633; calls by dose curve; further: nearly all actives have a fitted effect of over 30% in size; further: potency means the concentration at half of the fitted maximal effect)
Method in brief: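 p53RE-bla cells, seeded at 4,000 per well and rested 5 h at 37 C/5% CO2, received compounds in DMSO for 16 h at 37 C. CellTiter-Glo was then added, and luminescence was read after 30 min at room temperature to gauge cytotoxicity.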

[4] = qHTS assay for small molecules that induce genotoxicity in human embryonic kidney cells expressing luciferase-tagged ATAD5 - cell viability (AID 651634; calls by dose curve; further: nearly all actives have a fitted effect of over 25% in size; further: potency means the concentration at half of the fitted maximal effect)
Method in brief: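 Viability read: CellTiter-Fluor fluorescence, 30 min at 37C. Cells: HEK293T, luciferase-tagged ATAD5. Exposure: 15.5 hr, 37C, 5% CO2, compound or DMSO vehicle.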

[5] = qHTS assay for small molecule disruptors of the mitochondrial membrane potential (AID 720635); further: potency means the concentration at half of the fitted maximal effect
Method in brief: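 HepG2 cells (2,000/well) attached overnight at 37C, then took compound for 1 hr at 37C, 5% CO2. Mito-MPS dye was added for 30 min; fluorescence was read at 490/535 nm (monomers) and 540/590 nm (aggregates).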

[6] = qHTS assay to test for compound auto fluorescence at 590 nm (red) in HepG2 cells (AID 720674)
Method in brief: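 Compound auto-fluorescence is scored relative to Rose Bengal sodium, measured at 540/590 nm in live HepG2 cultures after 1 hr compound contact (37 C, 5% CO2).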

[7] = qHTS assay to test for compound auto fluorescence at 460 nm (blue) in HEK293 cells (AID 720678)
Method in brief: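 Cells were seeded and left to adhere for 4-5 hr at 37C. Compounds were then pin-transferred. After an overnight incubation at 37C under 5% CO2, intrinsic fluorescence at 405/460 nm was measured and referenced to triamterene.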

[8] = qHTS assay to test for compound auto fluorescence at 590 nm (red) in HEK293 cells (AID 720679)
Method in brief: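 Each well held 2,000 HEK293 cells in medium containing 10% dialyzed FBS. Following 4-5 hr attachment at 37C, 23 nL test compound or DMSO was added; plates sat overnight, and red fluorescence (540/590nm) was recorded.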

[9] = qHTS assay to test for compound auto fluorescence at 535 nm (green) in HEK293 cells (AID 720680)
[10] = qHTS assay to test for compound auto fluorescence at 460 nm (blue) in HEK293 cell free culture (AID 720681)
Method in brief: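 Test compounds were pinned into cell-free culture medium (DMEM with 10% FBS) and fluorescence was read directly at Ex/Em 405/460 nm. Signals were expressed as fluorescence equivalents of triamterene, with DMSO vehicle as control.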

[11] = qHTS assay to test for compound auto fluorescence at 535 nm (green) in HEK293 cell free culture (AID 720682)
Method in brief: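 DMEM + 10% FBS, cell-free; cpd or DMSO pinned in; Ex485/Em535 read; output as fluorescein-equivalent signal.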

[12] = qHTS assay to test for compound auto fluorescence at 590 nm (red) in HEK293 cell free culture (AID 720683)
Method in brief: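 Tox21 10K library compounds were pinned into cell-free DMEM with 10% FBS and fluorescence was read at excitation 540 nm. Activity is expressed as Rose Bengal sodium equivalency.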

[13] = qHTS assay to test for compound auto fluorescence at 590 nm (red) in HepG2 cell free culture (AID 720684)
Method in brief: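 Measured in medium alone (MEM containing 10% FBS) following pintool addition of compound; emission at 590 nm with 540 nm excitation, referenced to Rose Bengal sodium.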

[14] = qHTS assay to test for compound auto fluorescence at 460 nm (blue) in HepG2 cell free culture (AID 720685)
Method in brief: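 Compound (23 nL) or DMSO pinned into cell-free MEM with 10% FBS; blue fluorescence read at 405/460 nm excitation/emission, expressed as auto-fluorescence equivalency to triamterene.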

[15] = qHTS assay to test for compound auto fluorescence at 535 nm (green) in HepG2 cell free culture (AID 720686)
[16] = qHTS assay to test for compound auto fluorescence at 460 nm (blue) in HepG2 cells (AID 720687)
Method in brief: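 Cells (2,000/well in MEM with 10% FBS) attached overnight at 37 C, then were exposed to compound or DMSO for 1 hr at 37 C, 5% CO2. Fluorescence read at Ex/Em 405/460 nm, expressed as triamterene-equivalent signal.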

[17] = biological target: Glucocorticoid receptor (Homo sapiens) (UniProt P04150); experiment: qHTS assay to identify small molecule agonists of the glucocorticoid receptor (GR) signaling pathway (AID 720691; active means well fitted activation curve with a large enough effect in the signal ratio in the repeat runs, not every such curve was filed as active; the % refers to the signal ratio); details: GR-bla HeLa, beta-lactamase reporter ratio, 18 h; activation: at 62.4 µM (top of the series)
Chain of Glucocorticoid receptor (Homo sapiens) (P04150 whole entry, looked up): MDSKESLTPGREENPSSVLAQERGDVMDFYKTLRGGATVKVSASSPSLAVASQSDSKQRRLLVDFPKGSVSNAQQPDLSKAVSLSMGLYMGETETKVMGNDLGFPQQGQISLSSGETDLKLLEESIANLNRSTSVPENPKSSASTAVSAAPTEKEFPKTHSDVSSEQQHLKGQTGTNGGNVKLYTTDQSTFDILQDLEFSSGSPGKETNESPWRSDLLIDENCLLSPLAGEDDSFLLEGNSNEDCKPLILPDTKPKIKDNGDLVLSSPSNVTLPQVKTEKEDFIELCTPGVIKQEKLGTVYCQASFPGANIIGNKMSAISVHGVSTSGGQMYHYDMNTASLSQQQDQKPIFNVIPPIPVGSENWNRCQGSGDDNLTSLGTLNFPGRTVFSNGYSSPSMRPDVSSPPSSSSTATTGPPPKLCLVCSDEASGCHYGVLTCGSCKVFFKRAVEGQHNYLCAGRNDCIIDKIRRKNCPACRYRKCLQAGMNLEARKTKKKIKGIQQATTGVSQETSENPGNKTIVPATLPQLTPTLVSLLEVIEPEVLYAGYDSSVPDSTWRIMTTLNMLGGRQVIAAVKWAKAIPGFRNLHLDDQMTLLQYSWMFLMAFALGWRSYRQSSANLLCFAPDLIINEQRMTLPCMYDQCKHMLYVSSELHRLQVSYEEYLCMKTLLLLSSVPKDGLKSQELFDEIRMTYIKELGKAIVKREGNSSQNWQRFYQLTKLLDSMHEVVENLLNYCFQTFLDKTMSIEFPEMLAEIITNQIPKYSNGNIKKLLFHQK
Method in brief: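 qHTS in GR-bla HeLa cells: 4 h settling at 37 C/5% CO2, 18 h compound incubation at 37 C, 2 h LiveBLAzer B/G FRET substrate at room temperature, fluorescence intensity measured.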

[18] = qHTS assay for small molecule disruptors of the mitochondrial membrane potential - cell viability (AID 720634; calls by dose curve; further: nearly all actives have a fitted effect of over 20% in size; further: potency means the concentration at half of the fitted maximal effect)
Method in brief: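 HepG2, 1 hr compound, 37 C. ATP luminescence via CellTiter-Glo, 30 min RT, same well as m-MPI.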

[19] = qHTS assay to test for compound auto fluorescence at 535 nm (green) in HepG2 cells (AID 720675)
[20] = biological target: Glucocorticoid receptor (Homo sapiens) (UniProt P04150); experiment: qHTS assay to identify small molecule antagonists of the glucocorticoid receptor (GR) signaling pathway (AID 720692; active means well fitted inhibition curve with a large enough effect in the signal ratio in the repeat runs, not every such curve was filed as active; the % refers to the signal ratio)
Method in brief: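 Inhibition of glucocorticoid signalling is measured in HeLa cells with a GRE-controlled beta-lactamase reporter; cells are co-treated with compound and 5 nM dexamethasone (final) for 18 h before FRET substrate readout.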
On the % scale 0 is the no-effect control and ±100 the full control effect.

C[C@H]1[C@H](c2ccc(Cl)cc2)SC(=O)N1C(=O)NC1CCCCC1
active: Potency [5] 15400 nM
inactive: Potency [1] | Potency [2] | Potency [3] | Potency [4] | outcome [6] | Potency [7] | outcome [8] | outcome [9] | Potency [10] | outcome [11] | outcome [12] | outcome [13] | Potency [14] | Potency [15] | Potency [16] | Potency [17]

CCC1COC(Cn2cncn2)(c2ccc(Cl)cc2Cl)O1 (stereo not drawn)
inactive: Potency [1] | Potency [2] | Potency [3] | Potency [4] | Potency [18] | outcome [6] | Potency [19] | Potency [7] | outcome [9] | outcome [11] | outcome [13] | Potency [14] | Potency [15] | Potency [16] | Potency [17]

CO/N=C(\C(=O)OC)c1ccccc1CO/N=C(\C)c1cccc(C(F)(F)F)c1
inactive: Potency [2] | Potency [4] | outcome [6] | Potency [19] | Potency [7] | outcome [8] | outcome [9] | Potency [10] | outcome [11] | outcome [12] | outcome [13] | Potency [14] | Potency [15] | Potency [16]
active: Potency [1] 1090 nM | Potency [18] 21700 nM | Potency [5] 9690 nM

CCCN
inactive: Potency [2] | Potency [3] | Potency [4] | Potency [18] | Potency [5] | outcome [6] | Potency [19] | Potency [7] | outcome [8] | outcome [9] | Potency [10] | outcome [11] | outcome [13] | Potency [14] | Potency [15] | Potency [16]

N#CC(C#N)=NNc1cccc(Cl)c1
active: Potency [3] 864 nM | Potency [4] 7.7 µM | Potency [5] 109 nM
inactive: Potency [2] | Potency [18] | outcome [6] | Potency [19] | Potency [7] | outcome [8] | outcome [9] | Potency [10] | outcome [11] | outcome [12] | outcome [13] | Potency [14] | Potency [15] | Potency [16]

Brc1cccc(-c2ccccc2)c1
active: Potency [5] 436 nM
inactive: Potency [2] | Potency [3] | Potency [4] | Potency [18] | outcome [6] | Potency [19] | Potency [7] | outcome [8] | outcome [9] | Potency [10] | outcome [11] | outcome [12] | outcome [13] | Potency [14] | Potency [15] | Potency [16] | Potency [20]

O=S(=O)(O)F
inactive: Potency [2] | Potency [3] | Potency [4] | Potency [18] | Potency [5] | outcome [6] | Potency [19] | Potency [7] | outcome [8] | outcome [9] | Potency [10] | outcome [11] | outcome [12] | outcome [13] | Potency [14] | Potency [15] | Potency [16]

COP(=O)(OC)Oc1ccc([N+](=O)[O-])cc1
inactive: Potency [2] | Potency [3] | Potency [4] | Potency [18] | Potency [5] | outcome [6] | Potency [19] | Potency [7] | outcome [8] | outcome [9] | Potency [10] | outcome [11] | outcome [12] | outcome [13] | Potency [14] | Potency [15] | Potency [16]

CCC[CH2][Sn]([CH2]CCC)([CH2]CCC)[O][Sn]([CH2]CCC)([CH2]CCC)[CH2]CCC
inactive: activation [2] -11.2% [at 8.08 µM] | fluorescence, relative to Rose Bengal [6] -0.33% [at 3.72 µM] | fluorescence, % of fluorescein control [19] -0.0029% [at 3.72 µM] | fluorescence, % of triamterene [7] -0.1% [at 3.72 µM] | fluorescence, % of fluorescent control [8] -0.182% [at 3.72 µM] | fluorescence, % of fluorescein [9] 0.0128% [at 3.72 µM] | fluorescence, % of fluorescent control [10] -0.0236% [at 3.72 µM] | activity change [11] 0.0175% [at 3.72 µM] | fluorescence, % of fluorescent control [12] 0.113% [at 3.72 µM] | fluorescence, % of Rose Bengal [13] 0.0071% [at 3.72 µM] | fluorescence, % of fluorescent control [14] -0.0005% [at 3.72 µM] | fluorescence, % of fluorescein control [15] -0.0002% [at 3.72 µM] | fluorescence, % of fluorescent control [16] 0.0007% [at 3.72 µM]
active: Potency [3] 533 nM | Potency [4] 0.377 µM | Potency [18] 1680 nM | Potency [5] 75.2 nM

O=C(O)CCCCCCNC1c2ccccc2CCc2ccccc21
inactive: Potency [2] | Potency [3] | Potency [4] | Potency [18] | Potency [5] | outcome [6] | Potency [19] | Potency [7] | outcome [8] | outcome [9] | Potency [10] | outcome [11] | outcome [12] | outcome [13] | Potency [14] | Potency [15] | Potency [16] | Potency [17] | Potency [20]

ClCBr
inactive: Potency [2] | Potency [3] | Potency [4] | Potency [18] | Potency [5] | outcome [6] | Potency [19] | Potency [7] | outcome [8] | outcome [9] | Potency [10] | outcome [11] | outcome [12] | outcome [13] | Potency [14] | Potency [15] | Potency [16] | Potency [17]

CN=C=O
inactive: Potency [1] | Potency [3] | Potency [4] | Potency [18] | outcome [6] | Potency [7] | outcome [8] | outcome [9] | outcome [11] | outcome [12] | outcome [13] | Potency [14] | Potency [15] | Potency [16]

BrCCCBr
inactive: Potency [2] | Potency [3] | Potency [4] | Potency [18] | Potency [5] | outcome [6] | Potency [19] | Potency [7] | outcome [8] | outcome [9] | Potency [10] | outcome [11] | outcome [12] | outcome [13] | Potency [14] | Potency [15] | Potency [16] | Potency [17] | Potency [20]

CC(C)N(C(=O)CCl)c1ccccc1
inactive: Potency [2] | Potency [18] | Potency [5] | outcome [6] | Potency [19] | Potency [7] | outcome [8] | outcome [9] | Potency [10] | outcome [11] | outcome [12] | outcome [13] | Potency [14] | Potency [15] | Potency [16]
inactive and 30.6 µM (active): Potency [3]
active: Potency [4] 27.3 µM and 38.6 µM
